12-hLO inh = inhibitors of human 12-lipoxygenase (ALOX12) | 0.12% of 150,000 active | AID 1452 | purified 12-hLO, xylenol orange hydroperoxide absorbance | Potency, µM (top dose mostly 57.1 µM), without a hit: at the highest dose activity change, negative = inhibition, most hits filed as inhibitors | P18054; also: potency is read from the fitted curve at half-maximal effect; nearly all actives have a fitted effect of over 55% in size
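150 nM 12hLO, 25 mM Hepes pH 7.0 + 0.01% Triton X-100; cpd preinc 15 min RT; 40 uM arachidonic acid, 30 min RT; Fe-XO 30 min; A573/A405 ratio as read-out.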
PNC inhibitor = blocks assembly of the perinucleolar compartment | PC3M PTB-GFP, PNC prevalence imaging, 16 h; hits give low values | activity change (PNC), negative = inhibition, % at 10 µM | 3.1% of 140,000 active | AID 2417;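 active = readout at or below -70, meaning at least 70% loss of cells showing the perinucleolar compartment, a nuclear body marking cancer cells; inconclusive = readout between -30 and a set limit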;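 also: plate controls were DMSO wells for no effect and camptothecin positive control wells for full effect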
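Read-out is percentage of cells bearing a perinucleolar compartment, from automated 20x imaging of fixed, Hoechst-stained PC3M PTB-GFP cells. Cells were seeded 4 h, then exposed 16 h to compound (23 nl of library stock) in duplicate plates.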
IMPase cell inh = cell-permeable inhibitors of inositol monophosphatase (IMPase). P97697. CHO-M1 cells, IP1 accumulation, HTRF TR-FRET ratio. inhibition (IP1 accumulation), % at 46.1 µM. 120,000 tested, under 10 active. AID 901; active = well fitted curve in the direction sought with a large enough effect in the signal ratio, not every such curve was filed as active; inconclusive = small, poorly fitted or top-dose-only effect, or a change in a side signal; inactive = no such curve, though single readings can be large or run the other way; the % refers to the signal ratio;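 also: cells stimulated with carbachol in lithium chloride buffer; plate controls were DMSO basal wells for no effect and reference inhibitor wells for full effect; higher means more IMPase inhibition seen as more IP1 and lower FRET ratio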
Target sequence (P97697 whole entry, looked up): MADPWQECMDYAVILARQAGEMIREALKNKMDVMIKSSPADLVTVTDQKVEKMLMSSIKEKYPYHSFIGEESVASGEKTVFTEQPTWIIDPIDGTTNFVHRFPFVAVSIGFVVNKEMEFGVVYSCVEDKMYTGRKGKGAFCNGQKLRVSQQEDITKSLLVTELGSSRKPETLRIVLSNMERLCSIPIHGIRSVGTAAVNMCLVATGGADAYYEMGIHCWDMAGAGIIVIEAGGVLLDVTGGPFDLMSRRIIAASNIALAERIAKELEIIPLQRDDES
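Carbachol-driven Gq signalling in CHO-M1 cells (2000/well) generates IP1. Compounds that block IMPase raise IP1 and so reduce the FRET signal from Eu-anti-IP1 and d2-IP1 after a 10 min room-temperature lysis.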
IMPase Li inh = IMPase inhibition in cells with lithium potentiation; 0.35% of 210,000 active; CHO-M1 cells, IP1 TR-FRET (IP-One), carbachol + lithium; Potency, µM (doses to about 59.4 µM), inactives show at the top dose activity, negative = IMPase inhibition, usual class: inhibitors;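 also: IP1 builds up when IMPase is blocked and the TR-FRET signal falls; potency is read from the fitted curve at half-maximal effect; plate controls were basal vehicle for no effect and high inhibitor control for full effect; nearly all actives have a fitted effect of over 50% in size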
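CHO cells stably expressing M1 receptor (2000/well, cultured 16–30 h) treated 30 min at 37C with compound plus low lithium. Cytosolic IP1 by TR-FRET (665/620 ratio and 620 channel) after 10 min lysis; AC50 by Hill fit.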
HPGD block = inhibitors of human 15-hydroxyprostaglandin dehydrogenase (HPGD). P15428. purified HPGD, NADH fluorescence kinetic, PGE2 substrate. Potency, µM, inactives show top-dose activity change, negative = inhibition, hits mostly inhibitors. 4.3% of 150,000 active. AID 894; active = well fitted inhibition curve with a large enough effect, not every such curve was filed as active; inconclusive = small, poorly fitted or top-dose-only effect, or another doubt; inactive = no such curve, though single readings can be large or run the other way; also: potency is read from the fitted curve at half-maximal effect
Target sequence (P15428 whole entry, looked up): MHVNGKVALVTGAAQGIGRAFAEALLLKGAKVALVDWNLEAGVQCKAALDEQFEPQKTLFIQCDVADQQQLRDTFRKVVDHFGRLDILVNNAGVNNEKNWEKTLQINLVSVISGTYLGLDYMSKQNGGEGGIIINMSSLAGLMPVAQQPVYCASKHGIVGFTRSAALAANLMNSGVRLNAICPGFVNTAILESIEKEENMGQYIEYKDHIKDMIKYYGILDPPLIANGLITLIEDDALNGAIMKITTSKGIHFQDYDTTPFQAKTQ
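20 nM HPGD preincubated 15 min at room temperature with compound in 50 mM Tris-HCl pH 8, 0.01% Tween 20. Started with 1 mM NAD+ and 30 uM prostaglandin E2; NADH fluorescence (360/450 nm) read 5 times over 30-s intervals, last minus first.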
ALOX15B inhib = blocks human 15-lipoxygenase 2 activity. purified 15hLO-2, xylenol orange hydroperoxide absorbance. Potency, µM (top dose mostly 57.1 µM), without a hit: at the highest dose activity change, negative = inhibition, most hits filed as inhibitors. 0.56% of 110,000 active; also: potency is read from the fitted curve at half-maximal effect; nearly all actives have a fitted effect of over 60% in size
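Enzyme 50 nM, AA 45 uM, 25 mM Hepes pH 7.5 + 0.01% Triton X-100; cpd preinc 15 min RT, rxn 90 min RT; stop/detect with 200 uM XO + 300 uM Fe(II) in 50 mM H2SO4, 30 min; A573/A405.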
Numbers without * were called inactive; ? = inconclusive; nt = not tested or not shown; [ ] = remark or other dose. Sampled rows, rich in hits. Any-hit rate of the full collection: about 5.4%. Unless noted, calls follow the shape of the dose curve; as a rule, active = well fitted curve in the direction sought with a large enough effect; inconclusive = small, poorly fitted or top-dose-only effect, or another doubt; inactive = no such curve, though single readings can be large; an effect the other way counts as inactive or inconclusive. Unless noted, % is scaled to controls: 0 for no effect and ±100 for the full control effect.

SMILES	12-hLO inh	PNC inhibitor	IMPase cell inh	IMPase Li inh	HPGD block	ALOX15B inhib
O=C(/C=C/c1ccccc1)N/C(=C\c1ccco1)C(=O)NCCO	-3%	71	1	-13%[38.3 µM]	-14%	1%
CC(C)=CCCC(C)NC(=O)NC1CCCCC1 (stereo not given)	-3%	0	3	7%	35µM*	nt
C=CCc1cc(/C=C2/NC(=S)NC2=O)cc(OC)c1O	-9%	12	12	10%[38.3 µM]	25µM*	-22%
CCCc1cc(C(=O)Nc2cc(Br)ccc2O)no1	1%	?	-7	23%[38.3 µM]	?	-22%
Cc1ccc(-c2nnc3n2CCCCC3)cc1	-2%	-24	-8	-1%[38.3 µM]	5µM*	4%
CSCC[C@H](NC(=O)[C@H](Cc1ccccc1)NC[C@@H](NC[C@@H](N)CS)C(C)C)C(=O)O	nt	nt	nt	7%	nt	nt
C/C=C(/CC[C@@H](C)[C@H]1CCC2C3=CC[C@H]4[C@H](C)[C@@H](O)CC[C@]4(C)C3CC[C@@]21C)C(C)C (stereo not given in full)	-4%[0.00818 µM]	nt	nt	-6%	-12%	-12%[0.0915 µM]
O=C(O)c1ccc(COc2ccccc2C=C2C(=O)c3ccccc3C2=O)cc1	0%	-20	nt	0%	10µM*	nt
O=C(CCCCCCCC(=O)c1ccccc1)c1ccccc1	nt	nt	nt	9%	nt	nt
Cn1c(=O)c2c(nc(SCc3cccnc3)n2Cc2ccccc2)n(C)c1=O	-5%	-14	6	3%[38.3 µM]	-22%	?
O=C(CC(Cc1ccccc1)c1ccco1)NC1CCCCC1 (stereo not given)	1%	-13	4	22%[38.3 µM]	14µM*	-4%
Cc1ccc(S(=O)(=O)CC(=O)N2CCOCC2)cc1	nt	nt	nt	0%	nt	nt
CCN(C(=O)CN(C)Cc1cccc(Cl)c1Cl)c1c(N)n(Cc2ccccc2)c(=O)[nH]c1=O	-2%	-98*	2	5%	-15%	nt
COc1ccccc1Nc1ccc(C(=O)NC2CCCCC2)cn1	-3%	-23	-2	22%[38.3 µM]	16µM*	5%
COc1ccc(C2C(C(=O)c3sc(C)nc3C)=C(O)C(=O)N2CCN(C)C)cc1OC (stereo not given)	0%	-122*	-8	3%[38.3 µM]	-11%	7%[2.29 µM]
CN1CCN(C(=O)c2ccc(CSc3ccc(Cl)cc3)cc2)CC1	3%	?	4	5%	8.9µM*	nt
Cn1c(=O)c(-c2cccs2)nc2cnc(N3CCNCC3)nc21	nt	nt	nt	-3%	nt	-4%
Cc1ccc(C(=O)CSc2nnc(-c3ccncc3)n2C)cc1	nt	nt	nt	2%	nt	nt
CCOc1ccc(NC(=O)Cn2c(=O)oc3ccccc32)cc1	-6%	-15	4	21%[38.3 µM]	10µM*	-6%
O=C(c1ccc2c(c1)OCO2)N1CCN(c2ccccc2)CC1	-4%	12	-7	7%[38.3 µM]	-14%	-9%
Cc1ccc(-c2n[nH]c(=S)n2/N=C/C=C/c2ccccc2[N+](=O)[O-])cc1	-7%	-3	9	19%[38.3 µM]	2.8µM*	13µM*
N=C(N)SCc1cccc(-c2nc3ccccc3c(=O)o2)c1	4%[11.4 µM]	nt	nt	-6%	-1%	-5%[11.4 µM]
CC(C)C(CC(=O)NCc1ccco1)c1ccco1 (stereo not given)	-8%	35	0	11%	14µM*	-4%
CCCCCCCCCCCCCCCCCCOC[C@H](COP(=O)([O-])OCC[N+](C)(C)C)OC(C)=O	-10%	nt	nt	-3%	-4%	nt
O=C1N/C(=C/c2ccc(N3CCOCC3)o2)C(=O)N1c1ccccc1	-11%	?	nt	51%	?	nt
SMILES	12-hLO inh	PNC inhibitor	IMPase cell inh	IMPase Li inh	HPGD block	ALOX15B inhib
O=C(c1cc(-c2cccnc2)nc2ccc(Br)cc12)N1CCN(c2ncccn2)CC1	-7%	?	-23	11µM*	16µM*	21%
CCOC(=O)CCNC(=O)c1ccccc1Br	1%	0	-4	5%[38.3 µM]	18µM*	-1%
Cc1ccccc1C(=O)O/N=C(\N)c1cccc([N+](=O)[O-])c1	9%	-4	4	19%[38.3 µM]	2.8µM*	-5%
CCOC(=O)N/N=C/c1c(C)nn(-c2cccc(C(F)(F)F)c2)c1Cl	-1%	-83*	8	9%	-19%	nt
Cc1ccc(S(=O)(=O)O[C@@H]2[C@H]([C@@H]3COC(C)(C)O3)O[C@H]3OC(C)(C)O[C@@H]32)cc1	-3%[11.4 µM]	nt	nt	7%	-6%	-2%[11.4 µM]
CC1CCCN(S(=O)(=O)c2ccc(NC(=O)c3cccc(-n4cnnn4)c3)cc2)C1 (stereo not given)	0%	-15	7	39%[38.3 µM]	28µM*	-2%
Oc1ccc(-c2nc3cnccn3c2Nc2ccc3c(c2)OCCO3)cc1	?	-19	8	9%[38.3 µM]	11µM*	-24%
O=C(O)c1ccc(COc2ccccc2/C=C2\NC(=O)N(Cc3ccc(F)cc3)C2=O)cc1	nt	nt	nt	23%	nt	nt
Cc1cc(NC(=O)CC(C)(C)C)nc2c1c(=O)oc1ccccc12	-2%	-119*	?	?	-9%	nt
C/C(N)=C(/C#N)C(=O)COC(=O)c1cc(C)n(-c2ccc(F)cc2)c1C	6%	-129*	10	30%[38.3 µM]	-27%	-1%
CCCS(=O)(=O)NCCc1cc2cc(C)c(C)cc2[nH]c1=O	-7%	-100*	-5	4%	-23%	nt
Cn1c(=O)[nH]c(=O)c2cc(C(=O)c3cc(F)ccc3O)cnc21	nt	nt	nt	-4%	nt	nt
COc1cccc(-c2ccc3ncnc(NCc4cccnc4)c3c2)c1	nt	nt	nt	17%	nt	34%
COc1ccc(S(=O)(=O)Cc2ccc(C(=O)N3CCCC3)o2)cc1	3%	?	-1	2%[38.3 µM]	-15%	0%
CCOCCOCC	-3%	nt	nt	7%	3%	6%
Cc1cc(C)cc([N+](=O)[O-])c1	1%	nt	nt	3%	-4%	1%
CCOc1ccc(C(=O)NC(=S)Nc2ccc(N3CCC(C)CC3)cc2)cc1[N+](=O)[O-]	-3%	-119*	4	11%	-30%	nt
CCCCOCCCNC(=O)c1ccc2c(c1)OCO2	-14%	13	8	-16%[38.3 µM]	25µM*	2%
Nc1nc(C(=O)O)c(N=Nc2ccccc2)c(=O)[nH]1	0%[11.4 µM]	nt	nt	-5%	-8%	1%[11.4 µM]
CC(C)Oc1ccc(/C(O)=C2/C(=O)C(=O)N(CCN3CCOCC3)C2c2ccccc2)cc1 (stereo not given)	3%	-17	?	5µM*	-16%	0%
CCOC(=O)c1ccc(Nc2nnc3nc(C)cc(C)n23)cc1	3%	6	4	11%	22µM*	2%
C/C(=N\Nc1ccccc1)c1c(O)cc(C)oc1=O	nt	nt	nt	2%	nt	nt
Cc1noc(C)c1CSc1nc2ccccc2c(=O)n1-c1ccccc1	-8%	10	14	6%[38.3 µM]	4%	-5%

Assay outcomes: PubChem, National Center for Advancing Translational Sciences (NCATS)
